Results with a measured potency or affinity are listed apart.
Columns and labels:
Staphylococcus aureus = details: Concentration 32 ug.mL-1;; ASSAY_TEST Inhibition of Bacterial Growth; detection method Absorption (OD600); MEDIA CAMHB; plate type 384well; NBS; CORNING #3640; time 18 hr
Escherichia coli = details: Concentration 32 ug.mL-1;; ASSAY_TEST Inhibition of Bacterial Growth; detection method Absorption (OD600); MEDIA CAMHB; plate type 384well; NBS; CORNING #3640; time 18 hr

| SMILES | Inhibition (Staphylococcus aureus) | Inhibition (Escherichia coli) |
| --- | --- | --- |
| CCc1nnc2c(S(=O)(=O)N(Cc3ccccc3Cl)c3ccccc3)cccn12 | 0.81% | -6.41% |
| CCCCOc1ccc(-c2cc3c4nnc(SCC(=O)Nc5c(C)cccc5C)n4ccn3n2)cc1 | -7.16% | -10.46% |
| COc1ccc(NC(=O)Cn2nc3cc(C)nc(Nc4ccc(F)cc4)n3c2=O)cc1F | 9.09% | -0.97% |
| O=C(Cn1nc2ccc(Sc3cccc(F)c3)nn2c1=O)Nc1cccc(C(F)(F)F)c1 | 5.63% | -8.75% |
| Cc1nnc2ccc(S(=O)(=O)N(Cc3cc(F)cc(F)c3)c3ccc(F)cc3)cn12 | 1.57% | -3.09% |
| CC(C)c1nnc2c(=O)n(CC(=O)Nc3cccc(C#N)c3)c3ccccc3n12 | 14.89% | 2.48% |
| Cc1ccc(-c2cc3c4nn(CC(=O)Nc5cc(Cl)ccc5C)c(=O)n4ccn3n2)cc1C | 2.42% | -7.74% |
| O=C(Cn1nc2ccc(-c3ccccc3)nn2c1=O)Nc1ccc(Cl)c(C(F)(F)F)c1 | 6.21% | -6.69% |
| CSc1cccc(NC(=O)Cn2nc3c(Oc4cc(C)cc(C)c4)nccn3c2=O)c1 | 3.38% | -5.29% |
| CC(C)c1ccc(NC(=O)Cn2nc3c(Sc4ccccc4)nccn3c2=O)cc1 | -14.37% | -14.79% |
| COc1ccccc1NC(=O)Cn1nc2c(SCc3ccccc3)nccn2c1=O | -5.43% | -12.47% |
| COc1ccc(C(=O)CSc2nnc3c(=O)n(-c4ccc(Br)cc4)ccn23)cc1 | 17.48% | 2.13% |
| COc1ccc(NC(=O)Cn2nc3c4cc(-c5ccc(C)cc5)nn4ccn3c2=O)cc1Cl | -6.7% | -3.03% |
| CCc1nnc2c(=O)n(CC(=O)Nc3ccc(NC(C)=O)cc3)c3ccccc3n12 | 1.89% | -3.04% |
| Cc1ccc(Cn2nc3c(=O)n(-c4ccc(C)c(C)c4)ccn3c2=O)cc1 | 14.06% | -0.87% |
| COc1ccc(CNC(=O)Cn2nc3c(N4CC(C)CC(C)C4)nccn3c2=O)cc1 (centres undefined) | 7.67% | -5.82% |

| SMILES | Inhibition (Staphylococcus aureus) | Inhibition (Escherichia coli) |
| --- | --- | --- |
| Cc1cc(C)c(NC(=O)Cn2nc3ccc(SC4CCCCC4)nn3c2=O)c(C)c1 | 7.62% | -6.45% |
| Cc1ccc(NC(=O)Cn2nc3c4cc(-c5ccc(C)c(C)c5)nn4ccn3c2=O)c(C)c1 | -8.87% | -22.36% |
| COc1ccc(OC)c(NC(=O)Cn2nc3ccc(SCc4ccc(Cl)cc4)nn3c2=O)c1 | -2.6% | -8.88% |
| CCCn1c(=O)c2sccc2n2c(=O)n(CC(=O)c3ccc(OC)c(OC)c3)nc12 | 7.14% | -1.62% |
| COc1ccc(-c2cc3c4nn(CC(=O)Nc5cc(C)cc(C)c5)c(=O)n4ccn3n2)cc1 | 1.97% | 7.1% |
| NC(=O)Cn1nc2n(CCC(=O)NC3CCCCC3)c(=O)c3ccccc3n2c1=O | 4.99% | 0.77% |
| CCc1ccc(N(Cc2ccccc2)S(=O)(=O)c2cccn3c(C)nnc23)cc1 | 11.03% | -3.19% |
| Cc1cccc(NC(=O)c2ccc3nnc(SCC(=O)Nc4ccc(Br)cc4)n3c2)c1 | 11.58% | 0.25% |
| O=C(CSc1nnc2c3cc(-c4ccccc4)nn3ccn12)NCc1ccc(Cl)cc1 | 6.91% | -1.12% |
| Cc1ccc(-c2cc3c4nnc(CCC(=O)N5CCC(Cc6ccccc6)CC5)n4ccn3n2)cc1C | 10.73% | 2.4% |
| CCc1ccccc1Sc1nccn2c(=O)n(CC(=O)Nc3ccc(OC)c(Cl)c3)nc12 | 1.89% | -5.89% |
| CCOc1ccc(-n2ccn3c(SCC(=O)Nc4cccc(CC)c4)nnc3c2=O)cc1 | -2.86% | -8.29% |
| O=S(=O)(c1ccc2nncn2c1)N(Cc1ccccc1F)c1ccc(F)c(F)c1 | -7.25% | -4.39% |
| O=C(Cn1nc2c(N3CCOCC3)nccn2c1=O)NCc1cccs1 | 22.65% | 1.24% |
| COc1cccc(CNC(=O)Cn2nc3c4cc(-c5cc(C)ccc5C)nn4ccn3c2=O)c1OC | 2.74% | -0.3% |
| COc1ccccc1N1CCN(C(=O)Cn2nc3ccc(-c4ccccc4)nn3c2=O)CC1 | -11.69% | -1.16% |

— ChEMBL document CHEMBL4513146, “CO-ADD screening of Karazin Kharkiv National University (Ukraine) compounds”
